We go through 40 molecules from PubChem BioAssay (NCATS).

Records with an inconclusive call do not appear. Entries that show only a call come without a potency. Activity calls are given as the source filed them. Calls follow the shape of the dose curve; as a rule, active = well fitted cell-killing curve with a large enough effect; inconclusive = small, poorly fitted or top-dose-only effect, or effect the other way; inactive = no such curve, though single readings can be large or run the other way.

The assay can be described thus: qHTS assay to identify small molecule inhibitors of chordoma cells - UCH-1 (AID 1259355). Also: nearly all actives have a fitted effect of over 55% in size. To be noted: UCH-1 chordoma viability, CellTiter-Glo, 48 h, combination, with auranofin plus four topoisomerase inhibitors; series mostly up to 46.1 µM. The source says: NIH Chemical Genomics Center [NCGC]
Chordoma is a rare and slow growing tumor that can occur anywhere along the spine, from the base of the skull to the tailbone. Current treatment options for chordoma is surgery and radiation therapy for those who are not candidates for surgery. But chordomas tend to return in the same location or surrounding areas of the original tumor after surgery and/or radiation. Chemotherapy can slow down the progression of the tumor. As chordoma is slow growing, the general cytotoxic agents that kill fast growing cells are ineffective, and some patients have been reported to respond to molecularly targeted drugs.
NCATS Pharmaceutical Collection (NPC) containing approximately 3000 clinically approved and investigational drugs were used to screen at 15 concentrations in a chordoma cell lines, UCH-1, to identify small molecule compounds that can inhibit chordoma cell growth.
NCGC Assay Protocol Summary:
Human chordoma cell line UCH-1 was dispensed at 800 per well in 4uL of culture medium into white solid bottom 1536-well plates (Corning Life Sciences, Corning, NY) using a Multidrop Combi (Thermo Scientific, Waltham, MA) dispenser. The assay plates were incubated at 37 C and 5% CO2 for an overnight, and then 23nL of compounds dissolved in DMSO and positive control were transferred using a Pintool station (Wako, San Diego, CA). Compound treatment was followed by the addition of 1uL of the combination compounds (1uM Auranofin, 500nM each of Camptothecin, Doxorubicin, Rubitecan, and Topotecan) and assay medium to each well of the assay plates using Flying Reagent Dispenser (FRD, Aurora Discovery, San Diego, CA). The assay plates were incubated at 37 C and 5% CO2 for 48hr. Then 5uL of CellTiter-Glo reagent (Promega Corporation, Madison, WI) was added to each well of the assay plates using FRD. After 30min incubation at room temperature, the luminescence signal was quantified using a ViewLux plate reader (PerkinElmer, Shelton, CT).
(In general: Quantitative high-throughput screening tests each substance at several concentrations.)
On to `Cc1ccc(/C(=C\CN2CCCC2)c2ccccn2)cc1`, for which the Potency result is “inactive”.
In the case of `COc1ccc2c(c1OC)C(=O)O[C@@H]2[C@H]1c2c(cc3c(c2OC)OCO3)CCN1C`, the Potency entry is “inactive”.
In the case of `COC(=O)C1=C(C)NC(C)=C(C(=O)OC(C)(C)CN(C)CCC(c2ccccc2)c2ccccc2)C1c1cccc([N+](=O)[O-])c1` (stereo not given), the Potency entry was “inactive”.
Consider `CN1C(=O)CC[C@H]1c1cccnc1`, for which the Potency result is “inactive”.
Under `CN1CCN(C2=Nc3ccccc3Oc3ccc(Cl)cc32)CC1` stands “inactive”; under `CCn1ccnc1CC1COc2ccccc2O1` (stereo not given), “inactive”.
In the case of `Cc1ccc(S(=O)(=O)NC(=O)NN2CCCCCC2)cc1` it was “inactive”.
In the case of `N[C@@H](COP(=O)(O)O)C(=O)O` it was “inactive”; in that of `COCCOC(=O)C1=C(C)NC(C)=C(C(=O)OC(C)C)C1c1cccc([N+](=O)[O-])c1` (stereo not given), “inactive”.
Turning to `CN=C(NC#N)NCCSCc1nc[nH]c1C`, the Potency result was “inactive”.
In the case of `CCCCNc1c(C(=O)OCC)c(C)nc2c1cnn2CC` it was “inactive”; in that of `C[C@@H](O)[C@H]1C(=O)N2C(C(=O)O)=C(SCCN=CN)C[C@H]12`, “inactive”; in that of `CN(C)CC/C=C1\c2ccccc2COc2ccccc21`, “inactive”.
Under `CC(N=C(NC#N)Nc1ccncc1)C(C)(C)C` (stereo not given) stands “inactive”; under `COC(=O)C1=C(C)NC(C)=C(C(=O)OCCN(C)Cc2ccccc2)C1c1cccc([N+](=O)[O-])c1` (stereo not given), “inactive”.
For the molecule `CN(C)CCN(Cc1cccs1)c1ccccn1`, the Potency entry is “inactive”.
Turning to `NCCCNCCSP(=O)(O)O`, the Potency result was “inactive”.
As for `COc1ccc([C@@H]2Sc3ccccc3N(CCN(C)C)C(=O)[C@@H]2OC(C)=O)cc1`, the Potency result was “inactive”.
For the molecule `CCOC(=O)c1cnc2c(cnn2CC)c1NN=C(C)C`, the Potency entry is “inactive”.
In the case of `CCN1CCC[C@H]1CNC(=O)c1c(O)c(Cl)cc(Cl)c1OC` it was “inactive”; in that of `Nc1c2c(nc3ccccc13)CCCC2O` (stereo not given), “inactive”.
In the case of `Cc1scc2c1N(C(=O)CN1CCN(C)CC1)c1ccccc1NC2=O` it was “inactive”; in that of `CN(C)C(=O)Oc1ccc[n+](C)c1`, “inactive”.
Under `CCc1cccc(N(C)C(N)=Nc2cccc3ccccc23)c1` stands “inactive”.
As for `O=c1[nH]c(=O)n([C@H]2C[C@H](O)[C@@H](CO)O2)cc1Br`, the Potency result was “inactive”.
With `NC(=O)c1ncn([C@@H]2O[C@H](CO)[C@@H](O)[C@H]2O)c1O`, the Potency result is “inactive”.
Regarding `O=C(CCNNC(=O)c1ccncc1)NCc1ccccc1`, the Potency entry was “inactive”.
Turning to `CC(=O)OCC1=C(C(=O)O)N2C(=O)[C@@H](NC(=O)Cc3cccs3)[C@H]2SC1`, the Potency result is “inactive”.
In the case of `CCN(CC)CCOCCOC(=O)C1(c2ccccc2)CCCC1` it was “inactive”.
Regarding `CCCNC(C)C(=O)Nc1ccccc1C` (stereo not given), the Potency result was “inactive”.
Regarding `CCOC(=O)C1=C(C)NC(C)=C(C(=O)OC)C1c1cccc(Cl)c1Cl` (stereo not given), the Potency result was “inactive”.
In the case of `Cc1nc2ccccn2c(=O)c1CCN1CCC(C(=O)c2ccc(F)cc2)CC1` it was “inactive”; in that of `CC(=O)Nc1nnc(S(N)(=O)=O)s1`, “inactive”.
For `CC(C)NCC(O)c1cc(O)cc(O)c1` (stereo not given), the Potency result is “inactive”.
Under `Cc1nc2c([nH]1)c(=O)n(C)c(=O)n2Cc1ccco1` stands “inactive”.
Regarding `CCCCNc1ccc(C(=O)OCCN(C)C)cc1`, the Potency result was “inactive”.
Under `Cc1cc(C)c(/C=C2\C(=O)Nc3ccccc32)[nH]1` stands “inactive”; under `C#CCN(C)CCCOc1ccc(Cl)cc1Cl`, “inactive”; under `CN/C(=C\[N+](=O)[O-])NCCSCc1ccc(CN(C)C)o1`, “inactive”.
Turning to `NC1=NCC2c3ccccc3Cc3ccccc3N12` (stereo not given), the Potency entry is “inactive”.
